In all, about 5,500 compounds went through this assay and about 2,000 (36%) were called active. Another 18% or so got no clear call; they are omitted. No stated cut-off is given here; in the data, active means normalized growth mostly below about 0.91 (no sharp cut-off); inconclusive means no clear call, values can overlap the other calls; inactive means mostly above about 0.92. The list shows a part of the results.
Assay: chemical genetic growth profiling, strain panel (AID 1159580);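 further: tested at 20 µM; growth read once vehicle control cultures reached saturation at 30 °C; 1 = growth at the plate median or of vehicle wells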
Conditions: growth OD

Measured: normalized growth

CC1=C(/C=C/C(C)=C/C=C/C(C)=C/CO)C(C)(C)CCC1
inactive: S. cerevisiae deletion strains, locus YJR043C, strain POL32, stronger effect = lower value 0.985 | S. cerevisiae deletion strains, locus YJR066W, strain TOR1, stronger effect = lower value 0.94 | S. cerevisiae deletion strains, locus YKL009W, strain mrt4, stronger effect = lower value 0.993 | S. cerevisiae deletion strains, locus YKL068W, stronger effect = lower value 0.997 | S. cerevisiae deletion strains, locus YKL085W, strain MDH1 (second series), stronger effect = lower value 0.972 | S. cerevisiae deletion strains, locus YKL085W, strain MDH1, stronger effect = lower value 0.972 | S. cerevisiae deletion strains, locus YKL160W, strain elf1, stronger effect = lower value 1.04 | S. cerevisiae deletion strains, locus YKL190W, strain CNB1, stronger effect = lower value 0.991 | S. cerevisiae deletion strains, locus YKR001C, strain vps1, stronger effect = lower value 0.984 | S. cerevisiae deletion strains, locus YKR026C, strain gcn3, stronger effect = lower value 1.02 | S. cerevisiae deletion strains, locus YKR091W, strain srl3, stronger effect = lower value 1.01 | S. cerevisiae deletion strains, locus YLL001W, strain dnm1, stronger effect = lower value 0.975 | S. cerevisiae deletion strains, locus YLL026W, stronger effect = lower value 1.03 | S. cerevisiae deletion strains, locus YLL041C, strain sdh2, stronger effect = lower value 0.99 | S. cerevisiae deletion strains, locus YLR027C, strain aat2, stronger effect = lower value 1.01 | S. cerevisiae deletion strains, locus YLR039C, strain RIC1, stronger effect = lower value 1.01 | S. cerevisiae deletion strains, locus YLR058C, strain SHM2, stronger effect = lower value 0.976 | S. cerevisiae deletion strains, locus YLR102C, strain apc9, stronger effect = lower value 1 | S. cerevisiae deletion strains, locus YLR113W, strain HOG1, stronger effect = lower value 1 | S. cerevisiae deletion strains, locus YLR221C, strain rsa3, stronger effect = lower value 0.973 | S. cerevisiae deletion strains, locus YLR258W, strain gsy2, stronger effect = lower value 1.03 | S. cerevisiae deletion strains, locus YLR262C, strain YPT6 (second series), stronger effect = lower value 0.972 | S. cerevisiae deletion strains, locus YLR262C, strain YPT6, stronger effect = lower value 0.934 | S. cerevisiae deletion strains, locus YLR268W, strain sec22, stronger effect = lower value 1 | S. cerevisiae deletion strains, locus YLR320W, strain mms22, stronger effect = lower value 0.972 | S. cerevisiae deletion strains, locus YLR330W, strain CHS5, stronger effect = lower value 1 | S. cerevisiae deletion strains, locus YLR342W, strain FKS1 (second series), stronger effect = lower value 1.1 | S. cerevisiae deletion strains, locus YLR342W, strain FKS1, stronger effect = lower value 1.03 | S. cerevisiae deletion strains, locus YLR357W, strain rsc2, stronger effect = lower value 1.01 | S. cerevisiae deletion strains, locus YLR370C, strain arc18, stronger effect = lower value 1.01 | S. cerevisiae deletion strains, locus YLR371W, strain rom2, stronger effect = lower value 1.02 | S. cerevisiae deletion strains, locus YLR384C, strain iki3, stronger effect = lower value 1.01 | S. cerevisiae deletion strains, locus YLR418C, strain cdc73, stronger effect = lower value 0.965 | S. cerevisiae deletion strains, locus YML016C, strain PPZ1, stronger effect = lower value 0.998 | S. cerevisiae deletion strains, locus YML032C, strain rad52, stronger effect = lower value 1.01 | S. cerevisiae deletion strains, locus YML120C, strain ndi1, stronger effect = lower value 1 | S. cerevisiae deletion strains, locus YML124C, strain tub3, stronger effect = lower value 0.996 | S. cerevisiae deletion strains, locus YMR058W, strain fet3, stronger effect = lower value 0.998 | S. cerevisiae deletion strains, locus YMR078C, strain ctf18, stronger effect = lower value 1 | S. cerevisiae deletion strains, locus YMR125W, strain sto1, stronger effect = lower value 1.02 | S. cerevisiae deletion strains, locus YMR129W, stronger effect = lower value 1.02 | S. cerevisiae deletion strains, locus YMR205C, strain PFK2, stronger effect = lower value 0.96 | S. cerevisiae deletion strains, locus YMR223W, strain ubp8, stronger effect = lower value 0.998 | S. cerevisiae deletion strains, locus YMR231W, strain pep5, stronger effect = lower value 0.997 | S. cerevisiae deletion strains, locus YMR307W, strain GAS1, stronger effect = lower value 0.982 | S. cerevisiae deletion strains, locus YNL067W, strain RPL9B, stronger effect = lower value 0.962 | S. cerevisiae deletion strains, locus YNL071W, strain lat1, stronger effect = lower value 1.03 | S. cerevisiae deletion strains, locus YNL183C, strain NPR1, stronger effect = lower value 0.938 | S. cerevisiae deletion strains, locus YNL209W, strain ssb2, stronger effect = lower value 1.02 | S. cerevisiae deletion strains, locus YNL233W, strain BNI4, stronger effect = lower value 0.974 | S. cerevisiae deletion strains, locus YNL248C, strain rpa49, stronger effect = lower value 1.09 | S. cerevisiae deletion strains, locus YNL250W, strain rad50, stronger effect = lower value 0.982 | S. cerevisiae deletion strains, locus YNL271C, strain bni1, stronger effect = lower value 1.01 | S. cerevisiae deletion strains, locus YNL298W, strain CLA4, stronger effect = lower value 1.01 | S. cerevisiae deletion strains, locus YNL307C, strain MCK1, stronger effect = lower value 1.01 | S. cerevisiae deletion strains, locus YNL322C, strain KRE1 (second series), stronger effect = lower value 1.05 | S. cerevisiae deletion strains, locus YNR049C, strain mso1, stronger effect = lower value 1.01 | S. cerevisiae deletion strains, locus YNR052C, strain pop2, stronger effect = lower value 1.01 | S. cerevisiae deletion strains, locus YOL006C, strain TOP1, stronger effect = lower value 0.929 | S. cerevisiae deletion strains, locus YOL012C, strain htz1 0.793 | S. cerevisiae deletion strains, locus YOL147C, strain pex11, stronger effect = lower value 0.994 | S. cerevisiae deletion strains, locus YOR001W, strain rrp6, stronger effect = lower value 0.983 | S. cerevisiae deletion strains, locus YOR061W, strain CKA2, stronger effect = lower value 0.961 | S. cerevisiae deletion strains, locus YOR069W, strain VPS5, stronger effect = lower value 1.01 | S. cerevisiae deletion strains, locus YOR070C, strain gyp1, stronger effect = lower value 1 | S. cerevisiae deletion strains, locus YOR080W, strain dia2, stronger effect = lower value 1.01 | S. cerevisiae deletion strains, locus YOR083W, strain WHI5, stronger effect = lower value 0.988 | S. cerevisiae deletion strains, locus YOR106W, strain vam3, stronger effect = lower value 1 | S. cerevisiae deletion strains, locus YOR136W, strain idh2, stronger effect = lower value 0.992 | S. cerevisiae deletion strains, locus YOR144C, strain elg1, stronger effect = lower value 1 | S. cerevisiae deletion strains, locus YOR184W, strain ser1, stronger effect = lower value 1.01 | S. cerevisiae deletion strains, locus YOR231W, strain MKK1, stronger effect = lower value 0.988 | S. cerevisiae deletion strains, locus YOR265W, strain rbl2, stronger effect = lower value 1 | S. cerevisiae deletion strains, locus YOR270C, strain vph1, stronger effect = lower value 0.848 | S. cerevisiae deletion strains, locus YOR290C, strain snf2, stronger effect = lower value 1.05 | S. cerevisiae deletion strains, locus YOR316C, strain cot1, stronger effect = lower value 1 | S. cerevisiae deletion strains, locus YPL051W, strain arl3, stronger effect = lower value 1.04 | S. cerevisiae deletion strains, locus YPL055C, strain LGE1, stronger effect = lower value 0.873 | S. cerevisiae deletion strains, locus YPL078C, strain atp4, stronger effect = lower value 1.02 | S. cerevisiae deletion strains, locus YPL106C, strain sse1, stronger effect = lower value 1.13 | S. cerevisiae deletion strains, locus YPL240C, strain hsp82, stronger effect = lower value 1.01 | S. cerevisiae deletion strains, locus YPL256C, strain CLN2, stronger effect = lower value 1.04 | S. cerevisiae deletion strains, locus YPR119W, strain clb2, stronger effect = lower value 1 | S. cerevisiae deletion strains, locus YPR141C, strain kar3, stronger effect = lower value 0.997 | S. cerevisiae deletion strains, locus YPR163C, strain tif3, stronger effect = lower value 0.998 | S. cerevisiae deletion strains, locus YPR167C, strain met16, stronger effect = lower value 1 | S. cerevisiae deletion strains, strain wtn01, stronger effect = lower value 1.03 | S. cerevisiae strains, strain wild type, stronger effect = lower value 0.979
